Measurements reported in PMC5540273 (PLoS ONE, 2017).

system: T1, PRKR; settings: concentration: 1 μM,replicates: in singlicate; n = 1
T1 construct: gene EIF2AK2
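Note: KINOMEscan kinase panel screen.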

| SMILES | %Inh |
| --- | --- |
| O=C(Nc1ccccc1)c1cccc(Oc2ccc3nccn3n2)c1 | 0% |
| Cc1ccc(CC(=O)N2CCc3cc(-c4cn(C)c5ncnc(N)c45)ccc32)cc1 [GSK2634758] | 7% |
| COC(=O)c1cccc(NC(=O)NC2CCN(c3ccnc(NCc4ccc(F)cc4)n3)CC2)c1 [GSK1379860] | 0% |
| Cc1n[nH]c2cc(Nc3ccnc(Nc4cccc(CN5CCOCC5)c4)n3)ccc12 [GW682569] | 23% |
| CCN1CCN(CCCC(=O)Nc2n[nH]c3nc(-c4ccc(O)cc4)c(Br)cc23)CC1 [SB-731579] | 0% |
| COc1ccc(Nc2nccc(N3CCC(NC(=O)c4cccc(C#N)c4)C3)n2)cc1 (stereo not shown) [GSK1379730] | 0% |
| C[C@@H](Oc1cc(-n2cnc3cc(-c4ccncc4)ccc32)sc1C(N)=O)c1ccccc1Cl [GSK479719] | 0% |
| Cc1nnc(-c2ccc3occ(-c4ccc(S(C)=O)cc4)c3n2)o1 (stereo not shown) | 56% |
| Cn1cc(-c2cccc3c(N)c(C(N)=O)nnc23)cn1 | 0% |
| Cl.Nc1n[nH]c2cc(-c3ccccn3)ccc12 [GSK2189892] | 0% |
| COc1cccc(CNC(=O)NC2CCN(c3ccnc(Nc4cc(OC)c(OC)c(OC)c4)n3)C2)c1 (stereo not shown) [GSK1379765] | 0% |
| Cc1ccc(C(=O)Nc2ccc(Oc3ccc4nc(NC(=O)C5CC5)cn4c3)c(F)c2)c(=O)n1-c1ccccc1 | 4% |
| Cc1cccc2c(-c3ccncc3)c(-c3ccc(F)cc3)nn12.Cl [GW461487] | 0% |
| C[C@@H](Oc1cc(-n2cnc3ccc(-c4ccncc4)cc32)sc1C(N)=O)c1ccccc1Cl [GSK483724] | 0% |
| CNC(=O)c1ccccc1Nc1nc(Nc2cccc(CS(C)(=O)=O)c2)ncc1C.O=CO [GSK1520489] | 28% |
| COc1cc2c(Nc3ccc(NC(=O)c4ccccc4)cc3)ncnc2cc1OCCCN1CCOCC1 [GSK301329] | 0% |
| O=C(Nc1ccc(Oc2ccc3nc(NC(=O)C4CC4)cn3n2)c(F)c1)c1cccn(-c2ccccc2)c1=O | 0% |
| COc1cc(Nc2nccc(N3CCC(NC(=O)c4cccc(C#N)c4)C3)n2)cc(OC)c1OC (stereo not shown) [GSK1379751] | 0% |
| CC(C)S(=O)(=O)N1CCN(Cc2ccc3c(c2)nc(NC(=O)c2ccsc2)n3C[C@H](O)c2ccccc2)CC1 [GW635815] | 0% |

| SMILES | %Inh |
| --- | --- |
| Cn1ccc2ncnc(Oc3ccc(NC(=O)Nc4cccc(C(F)(F)F)c4)c(F)c3)c21 | 10% |
| Cc1ccc2c(-c3ccnc(Nc4ccc(C(F)(F)F)cc4)n3)cnn2n1 [GW819776] | 0% |
| C[C@@H]1CNc2c(sc3ccc4nc(-c5ccncc5)ccc4c23)C(=O)N1 | 0% |
| Cn1ccc2ncnc(Oc3ccc(NC(=O)Nc4cccc(C(F)(F)F)c4)c(Cl)c3)c21 | 0% |
| COc1cccc(OC)c1C(=O)Nc1cccc(-c2nn3ccccc3c2-c2ccnc(Nc3cccc(F)c3)n2)c1 [GSK361065] | 0% |
| CN1CCN(CCCNc2nccc(-c3c(-c4ccc(F)cc4)nn4cc(C(N)=O)ccc34)n2)CC1 [GW622475] | 2% |
| CCCC(=O)Nc1n[nH]c2ncccc12 [SB-601436] | 0% |
| Cn1ccc2ncnc(Oc3ccc(NC(=O)Nc4cc(C(C)(C)C)on4)c(Cl)c3)c21 | 0% |
| Cl.c1ccc(Oc2ccc(Nc3ccnc4cc(-c5ccc(CN6CCNCC6)o5)ccc34)cc2)nc1 [GW567142] | 0% |
| CC(=O)Nc1ccc(-c2cc3ncnc(SCC(=O)O)c3s2)cc1 | 23% |
| Cc1ccc(Nc2ccnc(Nc3ccc4c(c3)CS(=O)(=O)C4)n2)cc1O.Cl [GW579362] | 47% |
| COc1cccc(C2=C(Nc3cccc(Cl)c3)C(=O)NC2=O)c1 [SB-341556] | 11% |
| OCCn1cc(-c2cnc3nnn(Cc4ccc5ncccc5c4)c3n2)cn1 | 0% |
| Cn1ccc2ncnc(Oc3ccc(NC(=O)Nc4cncc(C(F)(F)F)c4)c(Cl)c3)c21 | 0% |
| CN(c1cccc(CNc2nc(Nc3ccc4c(c3)CC(=O)N4)ncc2C(F)(F)F)c1)S(C)(=O)=O | 0% |
| Cl.Cl.NC[C@H](CC1CCCCC1)NC(=O)c1ccc(-c2ccnc3[nH]ccc23)s1 [GSK1581428] | 13% |
| N#Cc1cccc(C(=O)NC2CCN(c3ccnc(Nc4ccc(F)cc4)n3)C2)c1 (stereo not shown) [GSK1379708] | 0% |
| c1ccc(Oc2ccc(Nc3ccnc4ccc(-c5ccccn5)cc34)cc2)cc1 [GW407034] | 0% |
